Results: PubChem BioAssay AID488969 (Vanderbilt High Throughput Screening Facility, 2010)
In all, about 110,000 compounds were measured (“z-score”: median about -0.1, highest 2% from about 2 on). The list comes from a sample in which the highest values are over-represented; it also holds similar structures and randomly drawn compounds. The source made the active and inactive calls.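 How the source made its calls: active means z-score in the third read window above 3 or below -3; inactive means the rest.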

molecular target: Metabotropic glutamate receptor 8 (Rattus norvegicus) (UniProt P70579); experiment: rat mGluR8 modulators via GIRK flux, primary screen, cell-based, thallium flux, HTS (AID 488969); settings: HEK293 rat mGluR8, GIRK (G protein-gated inwardly rectifying potassium channel) thallium flux, FluoZin2; at 10 µM; stronger effect = higher value; submaximal glutamate (EC20) added with thallium
Sequence (P70579 whole entry, looked up): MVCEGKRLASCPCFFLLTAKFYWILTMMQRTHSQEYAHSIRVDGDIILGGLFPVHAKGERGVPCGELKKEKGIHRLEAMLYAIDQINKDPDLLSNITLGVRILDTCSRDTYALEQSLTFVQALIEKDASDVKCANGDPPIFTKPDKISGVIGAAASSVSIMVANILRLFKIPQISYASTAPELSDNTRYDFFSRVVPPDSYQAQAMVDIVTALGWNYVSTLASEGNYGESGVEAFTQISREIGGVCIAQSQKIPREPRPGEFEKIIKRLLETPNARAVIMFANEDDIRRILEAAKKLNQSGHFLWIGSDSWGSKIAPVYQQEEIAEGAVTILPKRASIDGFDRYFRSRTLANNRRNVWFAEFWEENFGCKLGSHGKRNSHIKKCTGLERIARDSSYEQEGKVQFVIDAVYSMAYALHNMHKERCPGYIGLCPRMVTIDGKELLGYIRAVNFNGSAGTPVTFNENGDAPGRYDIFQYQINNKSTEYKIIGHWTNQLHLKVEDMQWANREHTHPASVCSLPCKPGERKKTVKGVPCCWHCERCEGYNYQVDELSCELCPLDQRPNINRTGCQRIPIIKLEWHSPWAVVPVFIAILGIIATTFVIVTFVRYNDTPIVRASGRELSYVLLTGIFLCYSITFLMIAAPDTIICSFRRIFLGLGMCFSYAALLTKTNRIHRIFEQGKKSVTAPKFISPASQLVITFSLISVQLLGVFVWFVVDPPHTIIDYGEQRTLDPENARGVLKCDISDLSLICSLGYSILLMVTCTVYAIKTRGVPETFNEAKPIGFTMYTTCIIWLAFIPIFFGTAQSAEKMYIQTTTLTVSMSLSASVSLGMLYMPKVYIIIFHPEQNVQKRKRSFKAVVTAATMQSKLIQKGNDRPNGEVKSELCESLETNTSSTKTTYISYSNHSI

Structure (SMILES)	z-score
CN(C)C(CNC(=O)CCCc1c[nH]c2ccccc12)c1ccco1 (configuration not stated)	-0.0945
CCCc1cc(=O)n2[nH]c(-c3ccc(Br)cc3)cc2n1	3.04 (active)
COc1ccc(C(=O)NNC(=S)NC(=O)c2ccco2)cc1	2.99
CCN(CC)S(=O)(=O)c1ccc(N2CCOCC2)c(NC(=O)C(=O)c2c(-c3ccccc3)cc3ccccn23)c1	-0.54
Cc1ccc(CNC(=O)C(Cc2ccccc2)NS(=O)(=O)c2ccc3c(c2)CCC(=O)N3)cc1 (configuration not stated)	0.0976
Cn1c(SCCOc2ccccc2Cl)nnc1-c1cccs1	-0.314
O=C(Nc1nnc(-c2ccc(Cl)cc2)o1)c1ccc(N2C(=O)CCC2=O)cc1	4.39 (active)
CS(=O)(=O)N(CC(=O)N1CCN(c2ccccc2)CC1)c1ccc(Cl)c(C(F)(F)F)c1	-0.0753
COc1ccc(OC)c(NC(=S)NCCC(c2ccccc2)c2ccccc2)c1	-0.202
CC(C)n1c(CCC(=O)O)ccc1-c1ccccc1	2.11
CN(Cc1ccccc1)C(=O)CCn1c(=O)oc2ccccc21	2.02
CC1CN(C(=O)/C=C/c2cccc([N+](=O)[O-])c2)CC(C)O1 (configuration not stated)	-0.164
CCOC(=O)C(CCCOc1cccc(CC)c1)C(=O)OCC	0.094
S=C(NCCc1ccccc1)Nc1ccc(Cl)cc1Cl	1.43
CCN(CC)S(=O)(=O)c1ccc(N2CCOCC2)c(NC(=O)Cc2ccc(Cl)cc2)c1	0.141
COc1ccc(C(=O)N(NC(=O)Oc2ccccc2)C(C)(C)C)cc1	0.485
Cc1cc(NS(=O)(=O)c2ccc(NC(=S)NC(=O)c3ccccc3)cc2)no1	2.22
CCCOc1ccc(C(=O)Nc2cc(-c3nn4c(C)nnc4s3)ccc2C)cc1	-0.185
Cc1noc(C)c1CSc1ccccc1C(=O)Nc1nccs1	0.618
COc1ccc(C(=S)N2CCCCCC2)cc1	-0.075
CC(C)C(=O)Nc1ccc(NC(=O)c2cc3ccccc3o2)cc1	-0.885
COc1cc(Cl)c(C)cc1NC(=O)CSC	0.0277
O=C(Nc1nc(=O)c2ccccc2s1)c1ccc(F)cc1	16.3 (active)

Structure (SMILES)	z-score
O=C(CSC1=Nc2ccccc2C2=NC(CC(=O)NCc3ccco3)C(=O)N12)NCC1CCCO1 (configuration not stated)	-0.919
Cc1ccccc1OCc1nnc(SCC(=O)N2CCc3ccccc32)n1C	-0.183
CCc1cc(C(=O)N=Nc2c(O)[nH]c3ccc([N+](=O)[O-])cc23)c2ccccc2n1	-0.481
CCc1ccc(OCC(=O)NC(NC(=S)Nc2ccccc2OC)C(Cl)(Cl)Cl)cc1 (configuration not stated)	-0.163
CCCCNc1c2c3c(cccc3n(C)c1=O)C(=O)c1ccccc1-2	16.2 (active)
CCOC(=O)c1c(-c2ccccc2)csc1NC(=S)N(CC)CC	0.121
CC(=O)C1=C(O)C(=O)N(c2cccc(C(=O)O)c2)C1c1ccc(F)cc1 (configuration not stated)	-0.153
CCC(=O)Nc1nnc(-c2ccc(OC)cc2)o1	-0.442
CCOC(=O)CCSc1nc(C)c2cc(OC)ccc2n1	-0.0662
Cc1ccc(C2NC(=O)NC(O)(C(F)(F)F)C2C(=O)c2cccs2)o1 (configuration not stated)	-0.404
S=C(NCc1ccccc1)NCc1ccc2c(c1)OCO2	1.86
O=C(COC(=O)c1cccc(N2C(=O)c3ccccc3C2=O)c1)Nc1ccccc1	5.13 (active)
COC(=O)C(C)C1Sc2ccccc2NC1=O (configuration not stated)	-0.34
Cc1cccc2c(=O)cc(C)n(Cc3ccccc3)c12	-0.148
COc1ccc(N/C(C)=C2/C(=O)C(=O)N(CCO)C2c2ccc(Br)cc2)cc1 (configuration not stated)	5.05 (active)
O=C(CSC(=S)N1CCOCC1)Nc1nc(=O)c2ccccc2s1	0.0572
C/C(=N/NC(=O)c1ccc2c(c1)OCO2)c1cccc(NC(=O)C(C)(C)C)c1	-0.191
O=c1c2ccccc2[nH]c(=S)n1CCCN1CCN(C2CCCCC2)CC1	10.2 (active)
CCCNC(=O)C(NS(=O)(=O)c1cccc2nsnc12)c1ccccc1 (configuration not stated)	-0.0978
CCN1CCCC1CNC(=O)CSCc1nc(-c2ccccc2C)oc1C (configuration not stated)	4.01 (active)
CCCCCNCc1ccc(Br)cc1	-0.224
COc1ccc(NC(=S)NC(NC(=O)/C=C/c2ccccc2)C(Cl)(Cl)Cl)cc1 (configuration not stated)	1.83
Cc1cc(C)nc(N2CCCC(C(=O)NCCc3cccc(F)c3)C2)n1 (configuration not stated)	-0.0417

Structure (SMILES)	z-score
C=CCCCCCCCCc1nc(=S)[nH][nH]1	9.76 (active)
CC(=O)Nc1cccc(C(=O)/C=C/c2ccc(/C=C/C(=O)c3cccc(NC(C)=O)c3)cc2)c1	0.033
CN(C)C(=O)N1CCCC(C(=O)NCc2ccccc2)C1 (configuration not stated)	-0.341
COCCn1c(CN(Cc2ccccc2)Cc2ccccc2)nc2c1c(=O)n(C)c(=O)n2C	3.37 (active)
C/C(=N\NC(=O)c1ccco1)c1cc2ccccc2o1	0.664
O=C(COc1ccc2c(c1)CCC2)N1CCN(c2cccc(C(F)(F)F)c2)CC1	-0.0515
Cc1nn(C)c(Cl)c1NC(=O)OCc1ccccc1	-0.064
CCOC(=O)C1=C(CC)OC(N)=C(C#N)C1c1cccs1 (configuration not stated)	-0.237
COc1ccc2nc(SC(C(=O)c3ccccc3)c3ccccc3)nc(C)c2c1 (configuration not stated)	0.574
Cc1ccc(C)c(NC(=S)NNC(=O)c2csc(C(C)C)c2)c1	12 (active)
CC(CN1CCN(C)CC1)OC(=O)c1ccc(Cl)cc1Cl (configuration not stated)	0.335
O=C(NCC1CCCO1)C1CCN(S(=O)(=O)c2cccc3cccnc23)CC1 (configuration not stated)	-0.104
COc1ccc(/C=C2/SC(=O)N(CC(O)Cn3c4ccccc4c4ccccc43)C2=O)cc1 (configuration not stated)	-0.167
O=C(NCC(=O)N1CCN(c2ncccn2)CC1)c1cccs1	0.235
CC(C)CNC(=S)N1CCN(C(c2ccccc2)c2ccccc2)CC1	-0.358
COc1ccc(OCC(=O)NC(=S)Nc2ccc(N3CCOCC3)c(Cl)c2)cc1	2.19
Cn1nnc(NC(=O)c2cccc(OCc3ccccc3)c2)n1	-0.179
Cn1c(=O)c([N+](=O)[O-])c(NCc2ccccc2)c2ccccc21	-0.608
Cc1nc(C)c(C(=O)Nc2ccccc2-c2ccccc2)o1	-0.0653
O=C(OCCN1C(=O)c2cccc3c(N4CCOCC4)ccc(c23)C1=O)c1ccc(Cl)cc1Cl	-0.884
Fc1ccc(C2NC(=S)NC3=C2N2CCC3CC2)cc1 (configuration not stated)	-0.0689
CCOc1ccc(Cl)cc1/C=N/O	-0.395
CCc1ccccc1NC(=O)CSc1nc2n[nH]c(C)c2c(=N)n1-c1cccc(OC)c1	0.747

Structure (SMILES)	z-score
N#CNC(=Nc1cccc(F)c1)SCc1cccc(F)c1	-0.141
CCCn1c(=N)n(CC(=O)OCC)c2ccccc21	-0.118
CCOC(=O)N1CCN(c2nnnn2-c2ccccc2)CC1	-0.14
Cc1nc(SCC(=O)NCc2ccco2)c2c(C)c(C)sc2n1	-0.0392
COc1ccc(C(=O)N(Cc2ccccc2)Cc2cc3cc4c(cc3[nH]c2=O)OCCO4)cc1	0.201
Cc1ccc(NC(=O)N2CCC(C(N)=O)CC2)cc1	0.0373
CSc1nc(C)cc(Oc2ccc(OCCOc3ccccc3)nn2)n1	-0.702
CCCn1c(SCC(=O)N2CCCc3ccccc32)nnc1-c1ccccn1	-0.0622
Cn1c(-c2ccc(-c3ccccc3)cc2)c[nH]c1=S	4.21 (active)
COc1ccc(OCC(=O)Nc2cccc(OC)c2)cc1	-0.532
CCCCn1c(O)c(N=NC(=O)Cn2c(C(F)(F)F)nc3ccccc32)c2ccccc21	0.194
CSc1ccc(/C=N/NC(=O)c2sccc2C)cc1	-0.312
CC1CCCN(C(=O)C2CCCN(S(=O)(=O)c3cccc4nsnc34)C2)C1 (configuration not stated)	0.195
CCCCN(CCCC)C(=S)NC(=O)c1ccccc1Cl	-0.755
CCc1ccccc1N(CC(=O)N/N=C/c1ccc(OC(=O)OC)c(OC)c1)S(C)(=O)=O	-0.214
COc1ccc2c(c1)c(N=O)c(O)n2C	-0.55
CCC(=O)NC(=S)Nc1ccc(Cl)cn1	0.168
CCCNc1nc(N2CCOCC2)nc(N2CCOCC2)n1	-0.0765
CCC(C)c1ccc(NC(=S)Nc2ccc(OC)cc2C)cc1 (configuration not stated)	0.0172
Cc1cc(NC(=O)CSc2nnc(-c3cccnc3)n2N)no1	-0.404
O=C(c1ccccc1)C(Sc1ncn[nH]1)c1ccccc1 (configuration not stated)	-0.672
CCOc1ccc(-c2[nH]ncc2-c2csc(C)n2)c(O)c1	-0.285
O=C(CNC(=S)NC(=O)c1cccs1)c1ccccc1	6.19 (active)

Structure (SMILES)	z-score
COc1ccc(/C=N/NC(=O)C(=O)/C=C2\NC3(CCCC3)Cc3ccccc32)cc1	0.0973
C=CCn1c(CCNC(=O)c2ccccc2F)nnc1SCC(=O)Nc1nc(C)cs1	0.0314
Cn1ccnc1C(O)(c1nnc(-c2ccccc2)o1)C(F)(F)F (configuration not stated)	-1.19
CC(C)(C)N=C1NN=C(c2cc3ccccc3o2)CS1	-0.336
O=S(=O)(c1ccccc1Cl)N1CCCC(c2nc(-c3cccnc3)no2)C1 (configuration not stated)	2.62
CN1CC2=Cc3ccccc3OC23Oc2ccccc2C=C3C1	2.01
CN(C(=O)COC(=O)CNC(=O)c1sc2ccccc2c1Cl)c1ccccc1	-0.854
CC(C)Cn1c(-c2csc3c2CCCC3)n[nH]c1=S	-1.59
CN(C)S(=O)(=O)c1cccc(NC(=O)Cc2ccc(Cl)cc2)c1	4.58 (active)
CCCCCCc1cc2cc(C(=O)NCc3ccccc3)c(=N)oc2cc1O	0.891
CCn1c(SCC(=O)Nc2nc(-c3ccccc3)cs2)nnc1-c1ccccc1O	-0.347
O=C(Cn1c(=O)oc2cc(S(=O)(=O)N3CCCCCC3)ccc21)NC1CCCCCCC1	-0.034
COc1ccc(C(=O)Oc2ccc(/C=N/NC(=O)Cc3ccc([N+](=O)[O-])cc3)cc2)cc1	0.194
CCOC(=O)c1cnc(-c2ccccc2)nc1Oc1ccc(C)cc1	2.4
CCCCOC(=O)CNc1n[nH]c(=S)[nH]c1=O	0.182
CCOC(=O)c1c(CSC(=N)N)n(-c2ccc(C)cc2)c2cc(Br)c(OC(C)=O)cc12	1.29
Cc1ccc2cccc(N=Cc3c(C)[nH]n(-c4ccccc4)c3=O)c2n1	0.282
C=CCn1c(SCC(=O)c2cc(C)n(CCOC)c2C)nc2sc(C)c(C)c2c1=O	-0.255
CCOC(=O)c1c(C)[nH]c(C(=O)COC(=O)CNC(=O)c2ccc(Cl)cc2Cl)c1C	-0.202
Nc1[nH]c(=S)[nH]c(=O)c1-c1ccccc1	2.2
